Compounds without any hit were thinned out: in the full panel of roughly 83,000, 20% have a hit.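 Testing used 96-well plates and a 48-hour single-concentration exposure. Example: -40 means 40% of the starting cells died.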 Active and inactive are the calls of the source. How the source made its calls: active means growth percent below 10; inactive means the rest.
Tested on: SNB-19 CNS
Assay: NCI-60 one-dose screen, 48 h (100 = growth as untreated, 0 = no growth, -100 = all killed)
Settings: 10 µM unless noted

| SMILES | growth |
| --- | --- |
| COc1ccccc1-c1ccc2c(N)c(C(=O)c3ccc4c(c3)OCO4)sc2n1 | 82.1% (inactive) |
| CC(=O)C1=C(O)C=C2Oc3c(C(=O)/C=C/c4cc(C(F)(F)F)cc(C(F)(F)F)c4)c(O)c(C)c(O)c3[C@]2(C)C1=O | -17.5% (active) |
| CC/C=C\C[C@H](O)C/C=C1/C(=O)C=C[C@@H]1C/C=C\CCCC(=O)NC(C)C | 31.8% (inactive) |
| COc1ccc(C(=O)c2sc3nc4c(cc3c2N)CCCC4)cc1OC | 71.3% (inactive) |
| CS(CCCCN=C=S)=NC(=O)c1c(F)c(F)c(F)c(F)c1F (centres undefined) | 91.9% (inactive) |
| COc1ccc(-c2c(C)noc2-c2ccc(O)cc2O)cc1 | 104% (inactive) |
| COc1ccc(C(=O)c2sc3nc(-c4ccccc4OC)ccc3c2N)cc1OC | 78.2% (inactive) |
| NC1=CC(=O)C(=O)c2ccccc21 | 93.2% (inactive) |
| COc1ccc(C(=O)c2sc3nc4c(c(C(F)(F)F)c3c2N)CN(C(C)=O)CC4)cc1OC | 95.8% (inactive) |
| COc1cc(C(=O)/C=C/c2c(C)n([O-])c3ccc(C)cc3[n+]2=O)cc(OC)c1OC | 108% (inactive) |
| COc1cc(C2C(C(=O)c3cccs3)=C(O)C(=O)N2CCN2CCOCC2)cc(OC)c1OC (centres undefined) | 103% (inactive) |
| COC(=O)C12C3C(=O)N(c4ccc(OC)cc4)C(=O)C3C(c3cn(-c4ccccc4)nc3C)N1[C@H](c1cn(-c3ccccc3)nc1C)[C@@H]1C(=O)N(c3ccc(OC)cc3)C(=O)[C@@H]12 (some centres undefined) | 91.1% (inactive) |
| COc1cc(C2CC(=O)Nc3c2cnn3Cc2ccco2)cc2c1OCCO2 (centres undefined) | 97.9% (inactive) |
| COc1ccc(C2CC(=O)Nc3c2c(C)nn3-c2nc3ccccc3[nH]2)cc1 (centres undefined) | 113% (inactive) |
| CCn1cc2c(cc1=O)-c1nc3ccccc3c3ccnc(c13)C2=O | 37.4% (inactive) |
| NCc1cn2cc(Cl)sc2n1 | 112% (inactive) |
| CCOc1ccc(Nc2nc(-c3c(C)nc4ncccn34)cs2)cc1 | 33.4% (inactive) |
| N#CC1=C(N)Oc2c(ccc3ccccc23)C1c1cccs1 (centres undefined) | 49.7% (inactive) |
| CCOC(=O)C12CCCC1=CC(=O)CC2 (centres undefined) | 99.9% (inactive) |
| CCCC(=O)Oc1ccc(/C(=C(/CC)Cc2ccccc2)c2ccc(OCCN3CCCC3)cc2)cc1 | 94.2% (inactive) |

| SMILES | growth |
| --- | --- |
| C=C1CCC2C3(C)COC(c4ccc(OC)cc4Br)OC3CCC2(C)C1/C=C/C1=CCOC1=O (centres undefined) | 97.4% (inactive) |
| CS(=O)(=O)c1c(Nc2ccccc2)n[nH]c1N | 91.1% (inactive) |
| CC/C=C\C[C@H](O)C/C=C1/C(=O)C=C[C@@H]1C/C=C\CCCC(N)=O | 26.9% (inactive) |
| CCN(CC)C12CCCCC1(C)C(C#N)(C#N)C(C#N)=C(N)O2 (centres undefined) | 106% (inactive) |
| O=C1c2c[n+](Cc3ccccc3)ccc2-c2nc3ccccc3c3ccnc1c23 | -72.2% (active) |
| Cc1nn(-c2nc3ccccc3[nH]2)c2c1C(c1ccc3c(c1)OCO3)CC(=O)N2 (centres undefined) | 49% (inactive) |
| O=c1ccc2cc3ccccc3cc2[nH]1 | 104% (inactive) |
| O=C(Nc1cccc2[nH]c(C(F)(F)F)nc12)c1ccc(Br)cc1F | 29.7% (inactive) |
| COc1cc(-c2cnc3nonc3n2)c(OC)c2c1OCO2 | 108% (inactive) |
| COc1cnc2c(c1)C(=O)c1c-2n(CCCBr)c(=O)c2cc([N+](=O)[O-])ccc12 | 22.3% (inactive) |
| Clc1cccc(Nc2nc(Nc3cnc4ccccc4c3)c3[nH]cnc3n2)c1 | 80.6% (inactive) |
| COc1cc(C2CC(=O)c3c(C)nn(-c4nc5ccccc5[nH]4)c3C2)cc(OC)c1OC (centres undefined) | 71.8% (inactive) |
| CC(C)Oc1nc2c(c(=O)n(C)c(=O)n2C)n1C | 96.4% (inactive) |
| CC/C=C\C[C@H](F)C/C=C1/C(=O)C=C[C@@H]1C/C=C\CCCC(=O)OC | 34% (inactive) |
| Cc1ccn2c(-c3csc(Nc4cccc(O)c4)n3)c(C)nc2c1 | 49.2% (inactive) |
| O=C(/C=C/c1cc2ccccc2[nH]c1=O)/C=C/c1cc2ccccc2[nH]c1=O | 44.5% (inactive) |
| COc1ccc(-c2cnoc2-c2cc(OC)c3c(c2)OCCO3)cc1 | 29.5% (inactive) |
| CC/C(Cc1ccccc1)=C(\c1ccc(OCCN2CCCC2)cc1)c1ccc(OC(C)=O)cc1 | 105% (inactive) |
| C[C@]12C[C@@H](c3ccoc3)OC(=O)[C@@H]1CC[C@]1(C)[C@@H]2CC[C@@H](O)[C@]1(C)O | 76.5% (inactive) |

Source: PubChem BioAssay (NCI)
